# Assay outcomes from PubChem BioAssay.
# Only some compounds are listed: those with a hit (about 3.3% of all), similar ones and a draw of the others.
# Jurkat NFkB inh – inhibitors of the PMA/ionomycin-induced NF-kB reporter in Jurkat cells; PMA/ionomycin-induced NF-kB luciferase reporter, luminescence; inhibition, % at 4 µM; 0.53% of 330,000 active; AID 435003; in the data active = inhibition above about 50%
# SMARCA2 activ – SMARCA2 function activation, primary screen. MG213 cells, MMTV-luciferase reporter, dexamethasone, overnight. 1% of 370,000 active. activation, % at 9.1 µM; in the data active = activation above about 7.8%
# esBAF inh – inhibitors of esBAF chromatin remodeling in mouse ES cells; Bmi1-luciferase knock-in reporter, 24 h; 100% = twice the neutral-well signal; reporter increase, % at 12.5 µM; 2% of 350,000 active; AID 602393; in the data active = activation above about 40%; inconclusive = no clear call, values can overlap the other calls;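 also: a rise in the Bmi1 reporter signal indicates esBAF inhibition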
# Gli-Sufu antag – antagonists of Gli-Sufu signaling. Sufu-KO-LIGHT fibroblasts, Gli luciferase reporter luminescence. inhibition, % at 5 µM. 0.74% of 340,000 active. AID 588413;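 active = inhibition above about 55%, limit read from the data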
# 697 NFkB inh – lowers PMA/ionomycin-induced NF-kB signal in 697 B cells; 697 B-cell NF-kB luciferase reporter, 16 h; inhibition, % at 4 µM; 0.33% of 330,000 active; AID 435022; in the data active = inhibition above about 35%
# Jurkat NFkB conf – inhibitors of the PMA/ionomycin-induced NF-kB reporter in Jurkat cells, retest; shares compounds with Jurkat NFkB inh; Jurkat NF-kB luciferase, 16 h; inhibition, % at 4 µM; 27% of 2,700 active; AID 435020;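 active = inhibition reaching about 45% at 4 µM in either replicate, limit read from the data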
# Hits are given with their value; - = inactive; ? = inconclusive; . = not tested or not shown.
SMILES,Jurkat NFkB inh,SMARCA2 activ,esBAF inh,Gli-Sufu antag,697 NFkB inh,Jurkat NFkB conf
O=C(Nc1ccc(N2CCOCC2)cc1)c1ccc(Cl)c(S(=O)(=O)N2CCCCC2)c1,51,-,-,-,-,57
Cc1ccc(COC(=O)c2cc([N+](=O)[O-])ccc2N2CCOCC2)cc1,62.6,-,-,.,-,52.5
COc1ccc(C(=O)NCC(c2ccco2)N2CCc3ccccc32)cc1 (stereo not given),63.4,-,-,-,-,-
CCc1ccc(C2=NN(S(C)(=O)=O)C(c3cccs3)C2)cc1 (stereo not given),-,-,-,-,-,-
CCOC(=O)c1ccc(NC(=O)c2nc[nH]c2C(=O)NCCCCNC(=O)c2[nH]cnc2C(=O)Nc2ccc(C(=O)OCC)cc2)cc1,67,-,-,-,-,-
COc1ccc(OC)c(CCNC(=O)Cn2nc(C)c3c(C)n(-c4ccc(C)cc4)nc3c2=O)c1,56,-,-,-,-,66
Cc1ccccc1-c1ccc2c(c1)O[C@@H](CN(C)Cc1ccncc1)[C@H](C)CN([C@H](C)CO)S2(=O)=O,.,.,-,.,.,.
CCCNC(=O)[C@H]1[C@H](CO)[C@H]2Cn3c(ccc(-c4ccc(OC)cc4)c3=O)[C@H]2N1CCC,.,.,-,.,.,.
O=C1CCC(C(=O)N2CCCC(C(=O)c3ccc4ccccc4c3)C2)=NN1 (stereo not given),-,-,-,-,-,.
COCCn1c(C)cc(C(=O)Cn2nc(C(=O)O)c3ccccc3c2=O)c1C,-,-,.,-,-,.
Cc1nccn1Cc1cccc2ccccc12,-,-,.,-,-,.
CCOC(=O)N=Nc1c2ccccc2c2nc3no[nH]c3nc12,59.7,-,.,97.1,-,98.3
COc1ccccc1C1=NOC(COc2ccc3c(C)cc(=O)oc3c2)C1 (stereo not given),67.0,-,.,-,-,-
COc1cccc(NC(=O)c2ccncc2)c1,-,-,-,-,-,.
COCC(=O)Nc1ccc2c(c1)OC[C@H](C)N(CC1CCCCC1)C[C@H](C)[C@@H](OC)CN(C)C2=O,.,.,-,.,.,.
CCS(=O)(=O)Nc1ccc2c(c1)C(=O)N(C)C[C@@H](OC)[C@H](C)CN(C(=O)C1CC1)[C@@H](C)CO2,.,.,-,.,.,.
O=C(Nc1ccc(Br)cc1F)c1ccc2c(c1)OCCO2,-,-,-,-,-,-
Cc1cc(N2CCOCC2)nc(NCc2ccccc2)n1,-,-,-,-,-,.
O=C(Nc1cccnc1)c1ccc(COc2cc(Cl)ccc2Cl)o1,57,-,-,-,-,-
C[C@@H]1CCCCO[C@H](CN(C)Cc2ccccc2)[C@H](C)CN([C@@H](C)CO)C(=O)c2cc(NS(=O)(=O)c3ccc(F)cc3)ccc2O1,.,.,-,.,.,.
COCC#Cc1cnc2c(c1)C(=O)N([C@@H](C)CO)C[C@H](C)[C@@H](CN(C)C)O2,.,.,-,.,.,.
OC(CN1C2=NCCN2c2ccccc21)c1ccc2c(c1)OCO2 (stereo not given),63,-,-,-,-,-
CN(C)CC(=O)Nc1ccc2c(c1)[C@H]1C[C@H](CC(=O)NC3CCCCC3)O[C@@H](CO)[C@H]1O2,.,.,-,.,.,.
CCC(C)C(NC(=O)c1ccccc1NC(=O)c1ccc(C)cc1)C(=O)O (stereo not given),-,-,.,-,-,.
Cc1ccsc1/C=C/c1ccc2ccccc2n1,-,-,-,-,-,-
SMILES,Jurkat NFkB inh,SMARCA2 activ,esBAF inh,Gli-Sufu antag,697 NFkB inh,Jurkat NFkB conf
CCCNC(=O)N1[C@H](C#N)[C@H](c2ccc(C#Cc3ccc(F)cc3)cc2)[C@@H]1CO,.,.,-,.,.,.
O=C(CCc1c[nH]c2ccccc12)OCc1cccc(C(F)(F)F)c1,51,-,.,-,-,-
CCN(CC)CCCCNc1ncc2cc(-c3cc(OC)cc(OC)c3)c(NC(=O)NC(C)(C)C)nc2n1,75,-,-,-,-,-
Cc1ccc(C)c(NC(=O)NCc2ccccn2)c1,-,-,.,-,-,.
O=C(N/N=C/c1ccsc1)c1cc(-c2ccncc2)nc2ccccc12,55,-,.,-,-,-
C[C@H](CO)N1C[C@H](C)[C@@H](CN(C)S(=O)(=O)c2cn(C)cn2)Oc2ncc(C#CCN(C)C)cc2C1=O,.,.,-,.,.,.
CCOC(=O)c1ccc2c(c1)nc(-c1ccccn1)n2CC,-,-,73,-,-,-
CC(C)c1nnc(NC(=O)c2sc3ccccc3c2Cl)s1,-,-,.,-,-,.
O=C(/C=C/c1cccc(F)c1)N1CCc2ccccc21,-,-,.,-,-,-
Cc1ccc(-n2nc(C)c(NC(=O)CCl)c2C)cc1C,64,-,.,-,-,-
O=C(N[C@H]1CC[C@H](CCNC(=O)c2ccccc2F)O[C@H]1CO)c1ccc2c(c1)OCO2,.,.,-,.,.,.
COc1cccc(C#Cc2cnc3c(c2)C(=O)N([C@@H](C)CO)C[C@@H](C)[C@@H](CN(C)C(=O)C2CC2)O3)c1,.,.,-,.,.,.
COCCNC(=O)C(=O)Nc1ccc2c(c1)N(S(=O)(=O)c1cccs1)CCC2,60.1,-,-,-,-,-
CC(=O)Nc1cc2c(cc1NC(=O)Cn1nc(-c3ccc(F)cc3)ccc1=O)OCCO2,-,-,-,-,-,.
C[C@H]1CCCCO[C@@H](CN(C)CC2CCCCC2)[C@@H](C)CN([C@@H](C)CO)C(=O)c2cc(NC(=O)Nc3ccccc3)ccc2O1,.,.,-,.,.,.
CNC(=O)C[C@@H]1CC[C@H]2[C@H](COc3ccc(NC(=O)Nc4c(C)noc4C)cc3C(=O)N2C)O1,.,.,-,.,.,.
Cc1cnc(NC(=O)COc2ccc3c(c2)CCC3)s1,-,-,-,-,-,-
CCS(=O)(=O)N1Cc2ccccc2CC1C(=O)Nc1nc(C)cs1 (stereo not given),-,-,.,-,-,.
CCC(=O)NC(=S)Nc1ccc(-c2nc3ccccc3s2)cc1,-,-,.,-,-,-
CCOC(=O)c1cnc2c(-c3ccccc3)cnn2c1N,-,-,-,-,-,-
Cc1cccc(NC(=S)N/N=C/c2cccc(O)c2)c1C,62,-,.,-,-,-
COc1ccc(/C=N\NC(=O)c2cccc(F)c2)cc1COc1ccccc1,51.9,-,-,-,-,53.4
O=C(/C=C/c1cnc2ccccc2n1)NC12CC3CC(CC(C3)C1)C2,-,-,-,.,-,-
O=C(C[C@@H]1CC[C@H]2[C@@H](COC[C@H](O)CN2Cc2ccc(F)cc2)O1)NCc1ccccc1Cl,.,.,-,.,.,.
